According to PubChem BioAssay (NCATS):
Records with an inconclusive call do not appear. Entries that show only a call come without a potency. Values without a mark were called inactive. Active and inactive are the calls of the source. Calls come from the whole dose curve; as a rule, active = well fitted curve in the direction sought with a large enough effect; inconclusive = small, poorly fitted or top-dose-only effect, or another doubt; inactive = no such curve, though single readings can be large; an effect the other way counts as inactive or inconclusive.

Legend:
[1] = target: Cellular tumor antigen p53 (Homo sapiens) (UniProt P04637); assay: Primary qHTS for small molecule compounds that upregulate eGFP-tagged delta133p53alpha (in N-terminal) cells. (AID 2060322); conditions: NCI-H358 eGFP-delta133p53alpha fluorescence, 24 h; activation: active compounds read high; note: nearly all actives have a fitted effect of over 75% in size; note: potency is the fitted concentration of half-maximal effect;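 for activation: cells pre-induced with doxycycline then dosed without doxycycline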
Chain of Cellular tumor antigen p53 (Homo sapiens) (P04637 whole entry, looked up): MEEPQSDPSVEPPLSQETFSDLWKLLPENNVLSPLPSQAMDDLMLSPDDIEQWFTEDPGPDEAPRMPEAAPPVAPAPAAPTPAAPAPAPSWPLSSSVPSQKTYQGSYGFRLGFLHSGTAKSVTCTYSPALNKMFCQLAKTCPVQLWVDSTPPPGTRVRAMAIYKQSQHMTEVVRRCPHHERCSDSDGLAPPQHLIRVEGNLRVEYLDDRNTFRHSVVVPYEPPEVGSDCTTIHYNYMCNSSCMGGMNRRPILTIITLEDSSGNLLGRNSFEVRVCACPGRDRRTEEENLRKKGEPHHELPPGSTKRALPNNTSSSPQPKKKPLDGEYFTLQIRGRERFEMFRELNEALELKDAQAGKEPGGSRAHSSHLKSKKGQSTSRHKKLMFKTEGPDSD
How it was run: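 NCI-H358 cells pre-induced 24 h with 10 ng/ml doxycycline for eGFP-delta133p53alpha, plated dox-free and exposed 24 h at 37C to titrated compounds. Fixed, Hoechst-stained; gated GFP peak intensity by laser scanning cytometry, normalized to DMSO (0%) and 57.5 uM 5-azacytidine (100%).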

[2] = target: Aldehyde dehydrogenase, mitochondrial (Homo sapiens) (UniProt P05091); assay: qHTS for Inhibitors of the Aldehyde Dehydrogenase Family (ALDH2) Primary screen (AID 2061308); conditions: ALDH2 enzyme inhibition qHTS, 1536-well; series mostly up to 56 µM; note: nearly all actives have a fitted effect of over 55% in size

Row | SMILES | activation [1] | Potency [2] | Potency [1]
1 | COc1ccc(C2COc3cc(O)ccc3C2)c(O)c1OC (centres undefined) | -2.29% | inactive | –
2 | COc1cc(C(=O)OC[C@H]2O[C@@H](OC(C)(C)C(=O)O)[C@H](O)[C@@H](O)[C@@H]2O)cc(OC)c1O | -29.5% | inactive | –
3 | O=C(O[C@H]1[C@@H]2C[C@@H]3OC[C@](O)([C@@H]1Cl)[C@H]2C(O[C@@H]1O[C@H](CO)[C@@H](O)[C@H](O)[C@H]1O)O3)c1ccc(O)c(O)c1 (some centres undefined) | -22.1% | inactive | –
4 | CC1(C)OC(=O)CC(O)C2(C)C1CC(=O)C1(C)C2C(O)CC2(C)C(c3ccoc3)OC(=O)C3OC321 (centres undefined) | -23.7% | inactive | –
5 | COc1cc(C[C@@]2(O)CO[C@@H](c3ccc(O[C@@H]4O[C@H](CO)[C@@H](O)[C@H](O)[C@H]4O)c(OC)c3)[C@H]2CO)ccc1O | -17% | inactive | –
6 | NC(=O)c1ccc(OCC2NC(=O)C3CCCN3C2=O)cc1 (centres undefined) | -12.2% | inactive | –
7 | O=C(O[C@H]1[C@H](Oc2ccc(O)cc2CO)O[C@H](CO)[C@@H](O)[C@@H]1O)c1ccccc1 | -10.7% | inactive | –
8 | CC1=C(CCC(C)O[C@@H]2O[C@H](CO)[C@@H](O)[C@H](O)[C@H]2O)C(C)(C)CCC1=O (some centres undefined) | -16.8% | inactive | –
9 | Cc1cc(N(C)C)ccc1-c1nc2ccc(-c3nc4ccc(N5CCN(C)CC5)cc4[nH]3)cc2[nH]1 | – | inactive | 30.1 µM (active)
10 | O=C(O[C@H]1[C@@H]2C=CO[C@@H](O[C@@H]3O[C@H](CO)[C@@H](O)[C@H](O)[C@H]3O)[C@@H]2[C@@]2(CO)O[C@@H]12)c1ccc(O)c(O)c1 | -2.68% | inactive | –
11 | C(#Cc1nc2ncccc2nc1OCCN1CCCC1)c1ccccc1 | – | inactive | 6.75 µM (active)
12 | CC(C)(O)C1OC1C1=CC(=O)C2(C)OC2C1O (centres undefined) | 1.79% | inactive | –
13 | COc1cc(N2CCC(N3CCN(C)CC3)CC2)ccc1Nc1ncc(Cl)c(-c2c[nH]c3ccccc23)n1 | – | inactive | 8.49 µM (active)
14 | CC(CNS(=O)(=O)C(C)C)c1ccc(-c2ccc(C#N)cc2)cc1 (centres undefined) | -9% | inactive | –
15 | COc1cc([C@H]2OC[C@](O)(Cc3ccc(O[C@@H]4O[C@H](CO)[C@@H](O)[C@H](O)[C@H]4O)c(OC)c3)[C@@H]2CO)ccc1O | -1.53% | inactive | –
16 | COc1cc(/C=C/C(=O)O[C@H]2[C@H](O)[C@@H](CO)O[C@@]2(CO)O[C@H]2O[C@H](CO)[C@@H](O)[C@H](O)[C@H]2O)ccc1O | 16% | inactive | –
17 | COc1cc(/C=C/C(=O)O[C@H]2[C@H](O)[C@@H](CO)O[C@@]2(CO)O[C@H]2O[C@H](CO)[C@@H](O)[C@H](O)[C@H]2O)cc(OC)c1O | -32.8% | inactive | –
18 | CC1(C)C(O)CCC2(C)C1C(O)C=C1COC(=O)C12O (centres undefined) | 3.82% | inactive | –
19 | COc1cc(N2CCOCC2)ccc1Nc1ncc(F)c(Nc2ccccc2NS(C)(=O)=O)n1 | – | inactive | 9.53 µM (active)
20 | C[C@@H]1O[C@@H](O[C@H]2[C@@H]3C=CO[C@@H](O[C@@H]4O[C@H](CO)[C@@H](O)[C@H](O)[C@H]4O)[C@@H]3[C@@]3(CO)O[C@@H]23)[C@H](OC(=O)/C=C/c2ccc(O)c(O)c2)[C@H](O)[C@H]1O | -5.34% | inactive | –
21 | CC1=CC(=O)CC(C)(C)C1/C=C/C(C)O[C@@H]1O[C@H](CO)[C@@H](O)[C@H](O)[C@H]1O[C@@H]1OC[C@](O)(CO)[C@H]1O (some centres undefined) | -2.68% | inactive | –
22 | COc1cc2nc(N3CCN(C)CC3)nc(NC3CCN(Cc4ccccc4)CC3)c2cc1OC | 2.33% | inactive | –
23 | O=C(/C=C/c1ccccc1)O[C@@H]1[C@@H](CO)O[C@@](CO)(O[C@H]2O[C@H](CO)[C@@H](O)[C@H](O)[C@H]2O)[C@H]1O | -26% | inactive | –
24 | CN1CCCC1Cc1c[nH]c2ccc(CCS(=O)(=O)c3ccccc3)cc12 (centres undefined) | 24.3% | inactive | –
25 | COc1cc(Nc2ccc([N+](=O)[O-])cc2C(=O)O)cc2ccccc12 | -11.9% | inactive | –
26 | C=C1CCC2[C@](C)(CO)CCC[C@@]2(C)[C@@H]1CCC1=CCOC1=O (some centres undefined) | -7.14% | inactive | –
27 | C/C=C(\C)C(=O)OC1C(C)C2(O)C(C=C(CO)CC3(O)C(=O)C(C)=CC32)C2C(C)(C)C12OC(C)=O (centres undefined) | 8.93% | inactive | –
